Measured values: PubChem BioAssay (NCATS)
Where “and” joins values, the source holds several entries; their conditions need not be identical. Equal values may be shown once. Records with an inconclusive call do not appear. Entries that show only a call come without a potency. Calls of active or inactive are those of the source. Calls follow the shape of the dose curve; as a rule, active = well fitted cell-killing curve with a large enough effect; inconclusive = small, poorly fitted or top-dose-only effect, or effect the other way; inactive = no such curve, though single readings can be large or run the other way.
Potency is read from the fitted curve at half-maximal effect.

Assay: Cell Viability - LYMP2-004 (AID 966); also: nearly all actives have a fitted effect of over 65% in size
Conditions: LYMP2-004 lymphoblastoid cell viability, qHTS; series mostly up to 92.2 µM
Excerpt: NIH Chemical Genomics Center [NCGC]
NIH Molecular Libraries Screening Centers Network [MLSCN]
National Institutes of Environmental Health Sciences [NIEHS]
National Toxicology Program [NTP]
We have developed a 1536-well cell-based assay for quantitative high throughput screening (qHTS) against a number of cell lines to determine in vitro cytotoxicity of small molecules. This particular assay uses a human lymphoblastoid cell line (LYMP2-004) purchased from Coriell Institute for Medical Research.
NCGC Assay Protocol Summary:
The CellTiter-Glo luminescent cell viability assay (Promega) is a homogeneous method to measure the number of viable cells in culture. The end point readout of this assay is based on quantitation of intracellular ATP, an indicator of metabolic activity, using the luciferase reaction. Luciferase catalyzes the oxidation of beetle Luciferin to oxyluciferin and light in the presence of ATP. The luminescent signal is proportional to amount of ATP present.
Using the CellTiter-Glo luminescent cell viability assay, the amount of cellular ATP was measured in the lymphoblastoid cell line with complete culture medium following compound treatment for 24 hours. The assay was performed in opaque white Kalypsys 1536-well plates. In the screen, tetraoctylammonium bromide was used as positive control. Library compounds were measured for their ability to cause acute toxicity in the cell line, as reflected by a decrease in intracellular ATP levels, in a concentration-dependent manner. […] AC50 values were determined from concentration-response data modeled with the standard Hill equation.
qHTS protocol for CellTiter Glo lymphoblastoid cellular assay
[Step] [Parameter] [Value] [Description]
1. Reagent; 5 uL; 2500 lymphoblastoid cells/well
2. Time; 5 hr; 37 C incubation
4. Controls; 23 nL; Tetraoctylammonium bromide 6.4pM to 92 uM
5. Time; 24 hr; 37 C incubation
6. Reagent; 5 uL; CellTiter Glo reagent
7. Time; 30 min; Room Temperature
8. Detection; Luminescence; Viewlux plate reader
Keywords: cell viability, cytotoxicity, lymphoblastoid cell line, luminescence, NTPHTS, NTPHTS_NCGC, NIEHS, DSSTox, MLSMR, MLSCN, NIH Roadmap, qHTS, NCGC
In the case of `Cc1ccc(N)c([N+](=O)[O-])c1`, the Potency is reported as “inactive”. With `C/C=C\c1ccc(OC)cc1` the Potency was “inactive”. For `C=CC(=O)OCCOCCOCCOCCOC(=O)C=C`, the Potency was 7.94 µM (active) and 12.6 µM (active). With `Cc1c(N=C=O)cccc1N=C=O` the Potency was “inactive”. In the case of `O=C(O)c1ccccc1C(c1ccc(O)cc1)c1ccc(O)cc1`, the Potency is reported as “inactive”. In the case of `CC(=O)OC/C=C(\C)CCC=C(C)C`, the Potency is reported as “inactive”. With `CC1=CC(C)(C)Nc2ccccc21` the Potency was “inactive”. In the case of `CCCCCCCCO`, the Potency is reported as “inactive”. In the case of `O=NO`, the Potency is reported as “inactive”. With `Cc1ccccc1C` the Potency was “inactive”. In the case of `Clc1cc(Cl)c(Cl)c(Cl)c1Cl`, the Potency is reported as “inactive”. With `C=CC(=C)CCC=C(C)C` the Potency was “inactive”. For `COc1ccc(/C=C/c2cc(OC)cc(=O)o2)cc1`, the Potency was “inactive”. In the case of `O=C(O)c1ccc(O)cc1O`, the Potency is reported as “inactive”. In the case of `C[C@H](CCC(=O)O)[C@H]1CC[C@H]2[C@@H]3CC[C@@H]4C[C@H](O)CC[C@]4(C)[C@H]3CC[C@]12C`, the Potency is reported as “inactive”. For `CN(C)CCCCCCN(C)C`, the Potency was “inactive”. In the case of `c1ccc2c(c1)[nH]c1ccccc12`, the Potency is reported as “inactive”. With `c1ccccc1` the Potency was “inactive”. In the case of `CCC(O)OC(O)CC` (stereo not given), the Potency is reported as “inactive”. For `O=C1c2ccccc2C(=O)C1c1ccc2ccccc2n1`, the Potency was “inactive”. With `CC1(C)CC(N=C=O)CC(C)(CN=C=O)C1` (stereo not given) the Potency was “inactive”. In the case of `Cc1ccc([N+](=O)[O-])cc1N`, the Potency is reported as “inactive”. With `CCO` the Potency was “inactive”. For `O=C1CCc2ccccc2O1`, the Potency was “inactive”. In the case of `COc1c2ccoc2cc2oc(=O)ccc12`, the Potency is reported as “inactive”. In the case of `COCC(=O)O`, the Potency is reported as “inactive”. In the case of `CC12CCC(CC1=O)C2(C)C` (stereo not given), the Potency is reported as “inactive”. For `CCCCCCCCCCCCCCC1CO1` (stereo not given), the Potency was “inactive”. For `COc1cc(/C=C/c2ccccc2)oc(=O)c1`, the Potency was “inactive”. In the case of `Nc1ccc(Cl)cc1Cl`, the Potency is reported as “inactive”. With `C=C(C)C1CC=C(C)C(O)C1` (stereo not given) the Potency was “inactive”. In the case of `O=[N+]([O-])c1cccc(Cl)c1Cl`, the Potency is reported as “inactive”. In the case of `O=C(O)CC(C(=O)O)C(CC(=O)O)C(=O)O` (stereo not given), the Potency is reported as “inactive”. In the case of `C=Cc1ccccc1Cl`, the Potency is reported as “inactive”. For `O=C(O)c1ccccc1`, the Potency was “inactive”. In the case of `c1ccc2c(c1)c1cccc3ccc4cccc2c4c31`, the Potency is reported as “inactive”. With `Cc1cccc([N+](=O)[O-])c1C` the Potency was “inactive”. In the case of `CCCCCCCCCCCC(=O)O`, the Potency is reported as “inactive”. With `CCC(C)c1ccccc1O` (stereo not given) the Potency was “inactive”. In the case of `COc1ccc2nc(N)sc2c1`, the Potency is reported as “inactive”.
